Where “and” joins values, the source holds several entries; their conditions need not be identical. Equal entries are not always repeated. Records with an inconclusive call do not appear. Calls of active or inactive are those of the source. Calls follow the shape of the dose curve; as a rule, active = well fitted cell-killing curve with a large enough effect in the repeat runs; inconclusive = weak or mixed curves; inactive = no such curve, though single readings can be large or run the other way.
Experiment: qHTS assay to identify small molecule antagonists of the peroxisome proliferator-activated receptor delta (PPARd) signaling pathway - cell viability counter screen (AID 743213); also: nearly all actives have a fitted effect of over 50% in size
Settings: PPARd-bla HEK293H viability, CellTiter-Glo luminescence, 17 h; series mostly up to 62 µM; viability change, negative = cytotoxic: at the top concentration
Description: U.S. Tox21 Program National Center for Advancing Translational Sciences [NCATS] NIH Chemical Genomics Center [NCGC] U.S. Environmental Protection Agency [EPA] National Institutes of Environmental Health Sciences [NIEHS] National Toxicology Program [NTP] U.S. Food and Drug Administration [FDA] Tox21 Assay Overview: The peroxisome proliferator-activated receptors (PPARs) are lipid-activated transcription factors of the nuclear receptor superfamily with three distinct subtypes namely PPAR alpha, PPAR delta (PPARd) and PPAR gamma. All these subtypes heterodimerizes with Retinoid X receptor (RXR) and have different physiological functions. […] To identify the compounds that inhibit PPAR-delta signaling, GeneBLAzer PPAR delta UAS-bla HEK293H cell line (Invitrogen, Carlsbad, CA, USA) containing a beta-lactamase reporter gene under the control of an Upstream Activator Sequence (UAS) was used to screen the Tox21 compound library. The cytotoxicity of the Tox21 compound library against the PPARd-bla cell line was tested in parallel by measuring the cell viability using CellTiter-Glo assay (Promega, Madison, WI) in the same wells.
Tox21 Assay Protocol Summary: PPARd-bla cells were dispensed at 3000 cells/5uL/well in 1536-well black wall/clear bottom plates using a Multidrop Combi (Thermo Fisher Scientific, Waltham, MA) dispenser. After the assay plates were incubated at 37 C and 5% CO2 for 5 h, 23 nL of compounds dissolved in DMSO, positive controls or DMSO only was transferred to the assay plate by a Pintool station (Kalypsys, San Diego, CA), followed by addition of 1ul L165041 (300 nM, final concentration in the wells). The assay plates were incubated at 37 C for 17 h, and then 1 uL of LiveBLAzerTM B/G FRET substrate was added using a Bioraptr Flying Reagent Dispenser (FRD) workstation (Beckman Coulter, Indianapolis, IN, USA). The assay plates were incubated at room temperature for 2 h and fluorescence intensity was measured by an Envision plate reader (PerkinElmer, Shelton, CT). For cell viability readout that measures cytotoxicity, 3 ul/well of CellTiter-Glo reagent was added into the assay plates using a Bioraptr FRD. After 30 min incubation at room temperature, the luminescence intensity in the plates was measured using a ViewLux plate reader (PerkinElmer).
In the case of `CC(C(=O)O)c1ccc(CC2CCCC2=O)cc1` (stereo not given), the “viability change, negative = cytotoxic” value is reported as -3.78% (inactive).
With `Nc1nc2c(ncn2COC(CO)CO)c(=O)[nH]1` the “viability change, negative = cytotoxic” value was -22.5% (inactive).
With `OC1CCCCC1c1ccccc1` (stereo not given) the “viability change, negative = cytotoxic” value was -3.88% (inactive).
For `OCCCC1CCCCC1`, the “viability change, negative = cytotoxic” value was 7.17% (inactive).
For `Cc1nc2c([nH]1)c(=O)n(C)c(=O)n2Cc1ccco1`, the “viability change, negative = cytotoxic” value was 6.71% (inactive).
With `CCCCC/C=C\CCC=O` the “viability change, negative = cytotoxic” value was 5.72% (inactive).
For `Cc1ccc(C#N)cc1`, the “viability change, negative = cytotoxic” value was 12.2% (inactive).
With `CC[N+](C)(C)c1cccc(O)c1` the “viability change, negative = cytotoxic” value was 2.92% (inactive).
For `CN(C)CCCSc1ccccc1NC(=O)/C=C/c1ccccc1`, the “viability change, negative = cytotoxic” value was -4.44% (inactive).
With `Cc1ccc(=O)n(-c2ccccc2)c1` the “viability change, negative = cytotoxic” value was 19.7% (inactive).
With `CC(=O)Nc1c(I)cc(I)c(C(=O)O)c1I` the “viability change, negative = cytotoxic” value was 0.525% (inactive).
With `CN(C)CCCN1c2ccccc2CCc2ccc(Cl)cc21` the Potency was 21.9 µM (active) and 13.3 µM (active).
For `C=COCC1CCC(CO)CC1` (stereo not given), the “viability change, negative = cytotoxic” value was 5.42% (inactive).
In the case of `CCC(C)C1CCCCC1=O` (stereo not given), the “viability change, negative = cytotoxic” value is reported as 10.9% (inactive).
With `CCn1nc(C(=O)O)c(=O)c2cc3c(cc21)OCO3` the “viability change, negative = cytotoxic” value was 1.44% (inactive).
In the case of `CCSC(=O)N(CC(C)C)CC(C)C`, the “viability change, negative = cytotoxic” value is reported as 8.58% (inactive).
In the case of `O=C1CC2CC1C1CCCC21` (stereo not given), the “viability change, negative = cytotoxic” value is reported as 21.5% (inactive).
For `CCOC(=O)[C@H](CCc1ccccc1)N[C@@H](C)C(=O)N1[C@H](C(=O)O)C[C@@H]2CCC[C@@H]21`, the “viability change, negative = cytotoxic” value was 2.39% (inactive).
With `COC(C)(C)CCCC(C)CC=O` (stereo not given) the “viability change, negative = cytotoxic” value was -2.53% (inactive).
In the case of `COC(=O)CC(C)=O`, the “viability change, negative = cytotoxic” value is reported as -17.4% (inactive).
With `NS(=O)(=O)c1ccc(C(=O)O)cc1` the “viability change, negative = cytotoxic” value was -7.51% (inactive).
For `CCCCNC(=O)NCCCC`, the “viability change, negative = cytotoxic” value was 1.26% (inactive).
In the case of `NC(=O)c1cn(Cc2c(F)cccc2F)nn1`, the “viability change, negative = cytotoxic” value is reported as 1.45% (inactive).
In the case of `CCO[Si](CCC1CCC2OC2C1)(OCC)OCC` (stereo not given), the “viability change, negative = cytotoxic” value is reported as 7.8% (inactive).
For `N=C(N)c1ccc(OCCCOc2ccc(C(=N)N)cc2)cc1`, the “viability change, negative = cytotoxic” value was -28.4% (inactive).
In the case of `CCC(=O)OC(C)c1ccccc1` (stereo not given), the “viability change, negative = cytotoxic” value is reported as 18.4% (inactive).
In the case of `CC(C[N+](C)(C)C)OC(N)=O` (stereo not given), the “viability change, negative = cytotoxic” value is reported as 3.53% (inactive).
With `N[C@H](C(=O)O)c1ccc(O)cc1` the “viability change, negative = cytotoxic” value was -13% [at 28.9 µM] (inactive).
For `NS(=O)(=O)c1cc2c(cc1Cl)NC(C1CC3C=CC1C3)NS2(=O)=O` (stereo not given), the “viability change, negative = cytotoxic” value was 26.1% (inactive).
For `N[C@@H](C(=O)N[C@@H]1C(=O)N2C(C(=O)O)=C(Cl)CS[C@H]12)c1ccccc1`, the viability change, negative = cytotoxic was 10.2% [at 13.7 µM] (inactive).
With `C=C[Si](OC(=C)C)(OC(=C)C)OC(=C)C` the “viability change, negative = cytotoxic” value was -16.8% (inactive).
For `CC(C)(O)C#CC(C)(C)O`, the “viability change, negative = cytotoxic” value was 6.66% [at 80.4 µM] (inactive).
With `CCCCCCCCCCCCN(CCCCCCCCCCCC)CCCCCCCCCCCC` the “viability change, negative = cytotoxic” value was 1.17% (inactive).
With `CC(NC(CCc1ccccc1)C(=O)O)C(=O)N1C(=O)N(C)CC1C(=O)O` (stereo not given) the “viability change, negative = cytotoxic” value was -2.45% (inactive).
For `C=C(C)C(=O)OCCCCCCCC(C)C`, the “viability change, negative = cytotoxic” value was 1.57% [at 80.4 µM] (inactive).
With `O=C1OC(=O)C2CCCCC12` (stereo not given) the “viability change, negative = cytotoxic” value was -0.878% (inactive).
In the case of `C=CCS(=O)(=O)O`, the “viability change, negative = cytotoxic” value is reported as 6.5% (inactive).
In the case of `CC(C)(C)NCCNC(C)(C)C`, the “viability change, negative = cytotoxic” value is reported as 0.0627% (inactive).
In the case of `FC1(F)C(F)(F)C(F)(F)C2(F)C(F)(F)C(F)(F)C(F)(F)C(F)(F)C2(F)C1(F)F` (stereo not given), the “viability change, negative = cytotoxic” value is reported as 22.7% (inactive).
With `N[C@H]1CN(c2c(F)cc3c(=O)c(C(=O)O)cn(C4C[C@H]4F)c3c2Cl)CC12CC2` (stereo not given in full) the “viability change, negative = cytotoxic” value was 2.68% (inactive).

— PubChem BioAssay (Tox21)
% is scaled to controls: 0 for no effect and ±100 for the full control effect; potency is read from the fitted curve at half-maximal effect.
